{
  "source": "PubChem BioAssay AID463173",
  "about": "(ICCB-Longwood Screening Facility, Harvard Medical School, 2010)",
  "note": "About 4,300 (8.3%) of roughly 52,000 compounds were called active. The sample as a whole holds a higher share of actives than the screen did. A number with no mark means an inactive call. Cut-off read from the data, not from the text of the source: active = survival mostly below about 52% (no sharp cut-off); inactive = mostly above about 56%.",
  "data": [
    {"test_system": "DeltatarO mutant", "assay": "S. aureus survival, RN4220 and DeltatarO strains – OD600, teichoic acid synthesis inhibitors, primary screen (AID 463173)", "conditions": "S. aureus RN4220 wild type/DeltatarO growth, OD600, 18 h, hits give low values, screened at 18.75 µg/mL (by protocol)", "values": [
      {"smiles": "Cc1nc(SCC(=O)N2c3ccccc3CCc3ccccc32)n[nH]1", "survival": "102%"},
      {"smiles": "CCCc1cc(=O)[nH]c(SCc2nc(-c3ccccc3)no2)n1", "survival": "0% (active)"},
      {"smiles": "CCc1c(-c2ccccc2)nc2ccccc2c1C(=O)NCCc1ccccc1", "survival": "70%"},
      {"smiles": "Cc1ccccc1S(=O)(=O)Cc1ccc(C(=O)NCCc2ccccc2)o1", "survival": "76%"},
      {"smiles": "COc1ccc(-c2nc3ccc(NS(=O)(=O)c4ccc(C)cc4)cc3o2)cc1", "survival": "45%"},
      {"smiles": "COc1cc(C2c3c(-c4ccc(C)cc4)n[nH]c3C(=O)N2c2ccc(F)cc2)ccc1O", "note": "(stereo not drawn)", "survival": "95%"},
      {"smiles": "CCOC(=O)C1CCCN(C(=O)c2ccc3c(c2)N(Cc2cccc(Cl)c2)C(=O)c2ccccc2S3(=O)=O)C1", "note": "(stereo not drawn)", "survival": "64%"},
      {"smiles": "COCCCN1C(=O)c2[nH]nc(-c3cc(C)ccc3O)c2C1c1ccc(F)cc1", "note": "(stereo not drawn)", "survival": "66%"},
      {"smiles": "Cc1ccc(-n2nc(C(=O)N3CCCCC3)c(=O)n(C)c2=O)cc1", "survival": "52% (active)"},
      {"smiles": "COc1ccc(NC(=O)CCS(=O)(=O)c2nc(-c3ccc4c(c3)OCO4)cc(C(F)(F)F)n2)cc1", "survival": "103%"},
      {"smiles": "Cc1ccc(NC(=O)CN2C(=O)CCc3cc(S(=O)(=O)N4CCOCC4)ccc32)cc1N(C)C", "survival": "93%"},
      {"smiles": "O=C(Nc1cccc(Cl)c1)c1c(NC(=O)C(F)(F)F)sc2c1CCCC2", "survival": "-2% (active)"},
      {"smiles": "c1ccc(-c2nc3ccccn3c2NC2CCCC2)nc1", "survival": "1% (active)"},
      {"smiles": "CCc1ccc(OC(C)C(=O)Nc2c(C(=O)c3ccccc3)oc3ccccc23)cc1", "note": "(stereo not drawn)", "survival": "38%"},
      {"smiles": "Cc1ccc2nc(-c3ccccn3)c(Nc3ccccc3C)n2c1", "survival": "15%"},
      {"smiles": "COc1ccc(C(CN)c2c[nH]c3ccccc23)cc1", "note": "(stereo not drawn)", "survival": "107%"},
      {"smiles": "O=C(Cn1c(=O)c2cccn2c2ccccc21)NCCc1ccccc1", "survival": "62%"},
      {"smiles": "COc1ccccc1NC(=O)CCCOc1cc(=O)n(C)c2ccccc12", "survival": "114%"},
      {"smiles": "N#C/C(=C/Nc1cccc2ccccc12)c1nc2ccccc2o1", "survival": "54%"},
      {"smiles": "O=C(CSc1ncc(CO)n1Cc1ccc(F)cc1)NCc1ccco1", "survival": "126%"},
      {"smiles": "CC(=O)c1ccc(NC(=O)CSc2ccc3nc(-c4ccccc4)cn3n2)cc1", "survival": "89%"},
      {"smiles": "CCOC(=O)c1c(Nc2cc(C)cc(C)c2)nnc(-c2ccccc2)c1-c1ccccc1", "survival": "32% (active)"},
      {"smiles": "CCN(CC)CCCNC(=O)CCc1c(C)nc2c(c1C)c(=O)n(C)c(=O)n2C", "survival": "96%"},
      {"smiles": "CCOC(=O)c1ccc(NC(=O)CC2C(=O)N(c3cccc(C)c3)C(=O)N2CCOC)cc1", "note": "(stereo not drawn)", "survival": "74%"},
      {"smiles": "COc1ccc(N2CCN(C(=O)CS(=O)(=O)c3cccc4nsnc34)CC2)cc1", "survival": "107%"},
      {"smiles": "COc1ccc(N2CCN(C(=O)c3nc(-c4ccc(Cl)cc4)n4c3CCCCC4)CC2)cc1", "survival": "81%"},
      {"smiles": "Cc1ccc(C)c(OCCn2c(C3CC(=O)N(Cc4ccc(F)cc4)C3)nc3ccccc32)c1", "note": "(stereo not drawn)", "survival": "0% (active)"},
      {"smiles": "Cc1ccc(NC(=O)C(=O)NCC(c2ccc3c(c2)OCO3)N2CCN(C)CC2)cc1C", "note": "(stereo not drawn)", "survival": "68%"},
      {"smiles": "COc1ccc(OC)c(CCNC(=O)c2csc3c2CCCCC3)c1", "survival": "44% (active)"},
      {"smiles": "CC(Nc1ccc(-c2nc(-c3cccnc3)no2)cc1[N+](=O)[O-])c1ccccc1", "note": "(stereo not drawn)", "survival": "79%"},
      {"smiles": "Cc1ccc(C)c(N2CCN(C(=O)c3cn(CC(C)C)c(=O)c4c3c3ccccc3n4C)CC2)c1", "survival": "28%"},
      {"smiles": "Cc1cc(C)cc(N(C)S(=O)(=O)c2nnc(NC(=O)COc3ccc(C)c(C)c3)s2)c1", "survival": "30% (active)"},
      {"smiles": "CCOc1ccccc1NC(=O)COC(=O)CC(C)(C)CC1=NS(=O)(=O)c2ccccc2N1", "survival": "79%"},
      {"smiles": "CCc1ccccc1NS(=O)(=O)c1ccc2[nH]cc(C(=O)N(CC(C)C)CC(C)C)c(=O)c2c1", "survival": "84%"},
      {"smiles": "Cc1ccccc1N1CC(c2nc3ccccc3n2CCC2CCCCC2)CC1=O", "note": "(stereo not drawn)", "survival": "16% (active)"},
      {"smiles": "COCCNc1ccc(-c2nc(-c3ccncc3)no2)cc1[N+](=O)[O-]", "survival": "77%"},
      {"smiles": "CCOC(=O)c1c(NC(=O)CS(=O)(=O)c2ccc(C)cc2)sc2c1CCCCC2", "survival": "66%"},
      {"smiles": "Cn1c(-c2ccccc2)cnc1SCc1ccccc1", "survival": "108%"},
      {"smiles": "Cc1ccc(CN2C(=O)c3ccccc3Sc3ccc(C(=O)NC4CCCCC4)cc32)cc1", "survival": "100%"},
      {"smiles": "CCOc1ccc2nc(N3CCCC(C(=O)Nc4ccc(OC)cc4)C3)sc2c1", "note": "(stereo not drawn)", "survival": "60%"},
      {"smiles": "COC(=O)C1=C(c2ccccc2)c2ccccc2S(=O)(=O)N1CC(=O)Nc1ccc(F)c(F)c1", "survival": "40%"},
      {"smiles": "COc1ccccc1-c1nc(CNC(=O)Nc2ccccc2)c(C)o1", "survival": "98%"},
      {"smiles": "COc1ccc(C)cc1NC(=O)c1ccc(NS(=O)(=O)c2c(C)noc2C)cc1", "survival": "83%"},
      {"smiles": "Cc1ccc(C(=O)c2oc3ccccc3c2NC(=O)COc2ccc(Cl)c(C)c2)cc1", "survival": "90%"},
      {"smiles": "O=C(CSc1nc2c(c(=O)[nH]1)CCC2)Nc1cccc(O)c1", "survival": "86%"},
      {"smiles": "Cc1ccccc1NC(=O)c1c(C)oc2ccc(O)c(CN3CCCCCC3)c12", "survival": "107%"},
      {"smiles": "N#CN=C(N)CSc1nc(-c2ccccc2)cc(-c2ccccc2)c1C#N", "survival": "56%"},
      {"smiles": "Cc1ccc(CNC(C)c2ccccc2)s1", "note": "(stereo not drawn)", "survival": "75%"},
      {"smiles": "COc1cc(CN2CCc3nc(N4CCN(c5ccccc5F)CC4)ncc3C2)ccc1OC(C)C", "survival": "118%"},
      {"smiles": "COc1ccc(-c2ccc(NS(=O)(=O)c3cccc(C)c3)cc2)nn1", "survival": "75%"},
      {"smiles": "CC(C)C(=O)Nc1cccc(C(=O)Nc2nncs2)c1", "survival": "87%"},
      {"smiles": "O=S(=O)(c1ccccc1)c1nnn2c1nc(NCc1cccs1)c1sccc12", "survival": "87%"},
      {"smiles": "Cc1cccc(NC(=O)N2CCC(CN3CCc4ccccc4C3)CC2)c1C", "survival": "-2% (active)"},
      {"smiles": "CCc1ccc(Cc2cnc(NC(=O)c3ccc4c(c3)CC(c3ccccc3)OC4=O)s2)cc1", "note": "(stereo not drawn)", "survival": "51%"},
      {"smiles": "CCCCN(CC)C(=O)c1nn(-c2ccc(OC)cc2)c(=O)c2c1c1ccccc1n2C", "survival": "82%"},
      {"smiles": "Cc1ccc2onc(CC(=O)N3CCN(c4cc(Cl)ccc4C)CC3)c2c1", "survival": "96%"},
      {"smiles": "Cc1cc(C)c(NC(=O)Nc2csc3c2CCCC3)c(C)c1", "survival": "78%"},
      {"smiles": "COc1ccc(-c2nc3sc(CCNC(=O)c4ccc(Br)o4)c(C)n3n2)cc1", "survival": "92%"}
    ]}
  ]
}
